Entries with a potency or affinity are not part of this list. Calls of active or inactive are those of the source. The rule behind the calls is not given here.
target: KSHV LANA C-terminal domain (residues 932-1162) binding to LBS DNA (UniProt O40947); assay: inhibitors of C-LANA binding to LBS DNA, dose response, biochemical, fluorescence polarization, cherry-picked samples (AID 504725); conditions: MBP-C-LANA / FAM-LBS DNA fluorescence polarization, percent change from plate compound-well median; series mostly up to 35 µM

outcome, inactive:
Cc1ccc(NC(=S)N/C(=N/S(=O)(=O)c2ccccc2)c2ccccc2)cc1
O=C1c2ccccc2C(=O)N1Cc1ccc2c(c1)OCO2
CCN(C(=O)COC(=O)CNS(=O)(=O)c1ccc(SC)c([N+](=O)[O-])c1)C1CCCCC1
CN(C)c1ccc(/C=C/C(=O)c2ccc(O)cc2)cc1[N+](=O)[O-]
NNc1nnc2c3cc(F)ccc3n(Cc3ccccc3)c2n1
CCN(CC)C(=O)C1c2ccccc2Oc2ccccc21
COc1ccc(/C=C/c2cc(C(F)(F)F)[nH]c(=O)n2)cc1OC
CCCCN(C(=O)C(C)Oc1ccc(Br)cc1)c1c(N)n(CC(C)C)c(=O)[nH]c1=O (stereo not drawn)
CSc1nc(SC(C)C(=O)O)c2c3c(sc2n1)COC(C)(C)C3 (stereo not drawn)
COc1ccccc1CNC(=O)C(=O)NCC1CCCN1S(=O)(=O)c1cccs1 (stereo not drawn)
COc1ccc(S(=O)(=O)N2CCC(C(=O)N3CCCCC3)CC2)cc1
COc1ccc(OCC(=O)N2CCN(c3cccc(C(F)(F)F)c3)CC2)cc1
Cc1ccc(S(=O)(=O)Nc2ccc(Br)cc2C(NCC(=O)O)c2ccccc2)cc1 (stereo not drawn)
COc1cc(CN2CC(=O)N(c3cc(Cl)ccc3C)C2=S)cc(OC)c1OC
Cc1nnc2sc(-c3csc4c3CCCC4)nn12
CCN1/C(=C2/SC(=S)N(NC(C)=O)C2=O)Sc2ccc(OC)cc21
CCc1nnc(NC(=O)c2cccc(S(=O)(=O)N(C)c3ccccc3)c2)s1
O=C(COc1cccc(F)c1)Nc1nc(-c2cccnc2)cs1
COc1ccc(C(=O)c2ccsc2N)cc1
Cc1noc(C)c1-c1nc(CSc2ccccc2)no1
CN(C)CCCNC(=O)c1ccccc1Oc1ccccc1
Cc1ccc(N(C)C(=O)C2CCCN2S(=O)(=O)c2ccc3c(c2)n(C)c(=O)c(=O)n3C)cc1 (stereo not drawn)
Cc1cc(C(F)(F)F)c2c(N)c(C(=O)Nc3cc(C)on3)sc2n1
O=C(OCC(=O)N1N=C(c2ccc(Cl)cc2)CC1c1ccco1)c1cccnc1 (stereo not drawn)
CC(C)Cn1c(N)c(C(=O)CSc2nnc(-c3ccco3)n2C)c(=O)n(C)c1=O
Cc1ccc(OCC(=O)O/N=C(\N)Cc2ccc([N+](=O)[O-])cc2)cc1C
CCN(c1ccc(C)cc1C)S(=O)(=O)c1nnc(NC(=O)c2ccco2)s1
CCOc1ccc(Nc2ccc(N)c(S(=O)(=O)O)c2)cc1
O=C(c1coc(=O)c(Br)c1)N1CCCc2ccccc21
CC(=O)N/C(=N\OCc1ccc(Br)cc1)c1nonc1NC(C)=O
COc1ccc(NC(=O)COC(=O)c2c(-c3ccccc3)noc2C)cc1
Cc1c(C#N)c(=O)c(-[n+]2ccccc2)c([S-])n1-c1ccc(Cl)cc1
Cc1cccc(Nc2nc(N)c([N+](=O)[O-])c(NCc3ccccc3)n2)c1
O=C1c2cccc3c(N4CCCCC4)ccc(c23)C(=O)N1c1cccc(O)c1
O=C(CC1CCCC1)N1CCN(S(=O)(=O)c2ccccc2)CC1
Cc1cc(-c2nnc(SCC(=O)Nc3ccccc3)n2C)no1
CCOC(=O)[C@H]1[C@H]2COc3cc(OC)ccc3[C@@H]2N2C(=O)CN(Cc3ccc(OC)cc3)C(=O)[C@@]12C
COc1cccc(NC(=O)CN(C)CC(=O)NCc2ccco2)c1

Source: PubChem BioAssay AID504725 (Broad Institute, 2011)
